The results in this text go back to PubChem BioAssay AID493200 (National Center for Advancing Translational Sciences (NCATS), 2011).

Results filed as inconclusive are left out. Unmarked numbers belong to inactive results. Activity calls are given as the source filed them. Calls come from the whole dose curve; as a rule, active = well fitted activation curve with a large enough effect; inconclusive = small, poorly fitted or top-dose-only effect; inactive = no such curve, though single readings can be large or run the other way.
Potency is the fitted concentration of half-maximal effect.

The experiment can be described thus: qHTS Assay for Rab9 Promoter Activators: Initial hit validation from the primary screen. For activation: % of control where 0% means no effect. The following applies: Huh7 Rab9 promoter luciferase reporter, 24 h; series mostly up to 46.1 µM; activation: at the top concentration. Put shortly:
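Luciferase signal, read 10 min after Amplite reagent, reports Rab9 promoter activation. Compounds in DMSO were applied for 24 h at 37C to Rab9-luciferase Huh7 cells, pre-incubated 2 h in reduced-serum medium with 10% FBS.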
A general note: Quantitative high-throughput screening tests each substance at several concentrations.
For the compound `CCOc1cc(C2C(C#N)=C(N)Oc3n[nH]c(C)c32)ccc1OCCN1CCOCC1` (configuration not stated), the “activation” value was 0.655%.
Same read-out and setting: the result for `CN(C)C(=O)[C@H]1C[C@H]1[C@@H](O)[C@H](CO)NC(=O)[C@H](COCc1ccccc1)NC(=O)OC(C)(C)C` reads -1.21%.
With `O=C(CCN1C(=O)c2ccccc2C1=O)Nc1ccc(-c2nc3ccccc3s2)cc1`, the Potency was 281 nM (active).
On to `O=S(=O)(c1cccs1)N1CCN(c2ncccn2)CC1`, for which the “activation” value is 2.9%.
As for `O=CN1CCN(C(=O)c2ccccc2Cl)CC1`, the “activation” value is 1.05%.
As for `Cc1ccc(CNC(=O)Nc2ccc(C)cc2)cc1`, the Potency was 19900 nM (active).
The same measure, in the same setting: the same measure for `Cc1ccc(N=Cc2sc(O)c3ccccc23)c(C)c1`: 2230 nM (active).
`COC(=O)c1cn(NC(=O)C2CCCCC2)c(=O)c2ccccc12`: the “activation” value is -5.53%.
Still for that read-out and setting: the same measure for `O=C(/C=C/c1ccco1)NCC1OCCc2ccccc21` (configuration not stated): -1.48%.
The same measure, in the same setting: the same measure for `Cc1ccccc1NC(=O)CSc1ccc(-c2cccnc2)nn1`: 2.88%; for `CCCNC(=O)C1CCN(S(=O)(=O)c2ccc3[nH]c(=O)ccc3c2)CC1`: -0.573%.
With `O=C(CSc1nnc(-c2ccc([N+](=O)[O-])cc2)o1)Nc1ccccn1`, the Potency is 560 nM (active).
For the compound `C=CCOC(=O)N1CCN(c2cccc(C(F)(F)F)c2)CC1`, the “activation” value was -5.55%.
Still for that read-out and setting: the result for `CC1(C)CC(=O)c2c(O)c(-c3ccccc3)c(=O)n(-c3ccccc3)c2C1` reads -6.27%.
With `COc1ccc(-c2csc(Nc3ncccn3)n2)cc1C`, the Potency is 281 nM (active).
Take `O=C(O)C1=CC[C@@H](c2ccc(Cl)cc2)N(S(=O)(=O)c2ccc(Cl)cc2)[C@H]1c1ccccc1`: the “activation” value was -13.5%.
Still for that read-out and setting: the same measure for `COC(=O)c1sccc1NC(=S)OC`: -1.18%.
On to `COc1ccc2oc(=O)c(C(=O)NC(C)c3ccccc3)cc2c1` (configuration not stated), for which the “activation” value was 3.92%.
In the case of `Cc1ccc(NC(=O)NC(=O)c2ccccc2)cc1F`, the Potency is 445 nM (active).
For `O=C(NCCSCc1c(F)cccc1Cl)c1ccc(CN2CCOCC2)cc1`, the “activation” value is -18.6%.
Still for that read-out and setting: the result for `Fc1ccc(-c2nc3nc4ccccc4nc3n2Cc2ccco2)cc1` reads 12%; that for `Cc1ccc(S(=O)(=O)N2CCN(c3cnn(C)c(=O)c3Cl)CC2)cc1`, -7.24%.
Consider `Cc1cccc(C)c1NC(=O)Nc1cccs1`, for which the “activation” value was -4.81%.
Still for that read-out and setting: the same measure for `CC(=O)NC(CCCN1C(=O)c2ccccc2C1=O)c1nnn(C)n1` (configuration not stated): 1.74%.
On the same count and under the same terms, the same measure for `O=C(C[N+]1(CC#Cc2ccccc2)CCCCC1)c1ccccc1`: 0.37%; for `COc1cccc(NC(=O)CN2C(=O)CSc3ccc(S(=O)(=O)N4CCC(C)CC4)cc32)c1`: -20.2%.
For the compound `O=C(CSc1nnc(-c2ccccc2)o1)Nc1ccccc1F`, the Potency is 112 nM (active).
For `CCCCc1cc(=O)oc2cc(OCC(=O)N3CCOCC3)ccc12`, the “activation” value is -1.76%.
The same measure, in the same setting: the same measure for `O=C(CCNC(=O)c1ccc(Br)o1)NCc1ccc(Cl)cc1`: 0.0639%; for `NCCOc1ccccc1-c1ccccc1`: -3.52%.
Still for that read-out and setting: the same measure for `O=C(c1cc2cc([N+](=O)[O-])ccc2oc1=O)n1cccn1`: 0.777%.
The same measure, in the same setting: the result for `CCOc1ccc(CNC(=O)C2CCCN(S(C)(=O)=O)C2)cc1OC` (configuration not stated) reads 6.63%.
